Experiments:
[1] = target: Protein kinase C alpha type (Homo sapiens) (UniProt P17252); conditions: at 1 µM
[2] = target: Protein kinase C alpha type (Homo sapiens) (UniProt P17252); conditions: at 10 µM
[3] = target: Protein kinase C beta type (Homo sapiens) (UniProt P05771); conditions: at 1 µM
[4] = target: Protein kinase C beta type (Homo sapiens) (UniProt P05771); conditions: at 10 µM
[5] = target: Protein kinase C beta type (Homo sapiens) (UniProt P05771); conditions: at 1 µM; remark: listed apart in the source
[6] = target: Protein kinase C beta type (Homo sapiens) (UniProt P05771); conditions: at 10 µM; remark: listed apart in the source
[7] = target: Protein kinase C gamma type (Homo sapiens) (UniProt P05129); conditions: at 1 µM
[8] = target: Protein kinase C gamma type (Homo sapiens) (UniProt P05129); conditions: at 10 µM
[9] = target: Protein kinase C delta type (Homo sapiens) (UniProt Q05655); conditions: at 1 µM
Sequence of Protein kinase C delta type (Homo sapiens) (Q05655 whole entry, looked up): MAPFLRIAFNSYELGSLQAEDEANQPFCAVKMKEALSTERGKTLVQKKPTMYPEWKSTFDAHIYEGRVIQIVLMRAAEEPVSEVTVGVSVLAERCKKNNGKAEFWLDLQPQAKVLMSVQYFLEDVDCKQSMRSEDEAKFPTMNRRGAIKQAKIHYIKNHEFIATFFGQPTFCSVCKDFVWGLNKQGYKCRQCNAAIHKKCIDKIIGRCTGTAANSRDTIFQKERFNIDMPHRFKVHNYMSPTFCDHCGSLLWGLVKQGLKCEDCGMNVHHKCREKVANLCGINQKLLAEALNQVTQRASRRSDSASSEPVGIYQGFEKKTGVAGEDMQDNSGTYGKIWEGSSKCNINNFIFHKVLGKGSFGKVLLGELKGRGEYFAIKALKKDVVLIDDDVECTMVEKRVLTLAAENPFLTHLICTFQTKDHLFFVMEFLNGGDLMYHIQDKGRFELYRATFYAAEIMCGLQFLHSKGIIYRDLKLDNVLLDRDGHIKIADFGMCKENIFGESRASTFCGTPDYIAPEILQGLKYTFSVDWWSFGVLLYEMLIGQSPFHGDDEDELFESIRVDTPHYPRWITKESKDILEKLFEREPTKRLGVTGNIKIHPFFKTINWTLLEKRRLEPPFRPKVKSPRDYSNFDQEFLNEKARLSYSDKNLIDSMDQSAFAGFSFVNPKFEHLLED

[10] = target: Protein kinase C delta type (Homo sapiens) (UniProt Q05655); conditions: at 10 µM

Sequence of Protein kinase C beta type (Homo sapiens) (P05771 2-671 limits assumed): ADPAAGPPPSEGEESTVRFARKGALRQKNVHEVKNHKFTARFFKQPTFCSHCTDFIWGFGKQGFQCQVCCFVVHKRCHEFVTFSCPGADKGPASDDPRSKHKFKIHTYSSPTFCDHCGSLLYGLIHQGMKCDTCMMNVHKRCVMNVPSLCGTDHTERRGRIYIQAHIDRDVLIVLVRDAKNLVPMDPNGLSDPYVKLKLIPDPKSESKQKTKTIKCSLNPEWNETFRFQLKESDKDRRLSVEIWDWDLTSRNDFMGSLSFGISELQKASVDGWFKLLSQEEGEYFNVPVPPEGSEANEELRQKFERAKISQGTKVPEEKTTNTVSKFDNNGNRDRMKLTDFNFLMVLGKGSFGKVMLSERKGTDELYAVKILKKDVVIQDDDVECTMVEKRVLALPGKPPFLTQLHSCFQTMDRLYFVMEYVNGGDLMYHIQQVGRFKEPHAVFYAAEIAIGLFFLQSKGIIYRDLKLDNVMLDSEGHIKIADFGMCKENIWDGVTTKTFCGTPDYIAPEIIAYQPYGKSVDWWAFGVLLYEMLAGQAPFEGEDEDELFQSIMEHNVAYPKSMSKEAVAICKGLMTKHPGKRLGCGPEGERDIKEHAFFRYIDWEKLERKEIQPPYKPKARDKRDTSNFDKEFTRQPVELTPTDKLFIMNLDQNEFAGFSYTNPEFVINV

| Compound | residual activity [1] [%] | residual activity [2] [%] | residual activity [3] [%] | residual activity [4] [%] | residual activity [5] [%] | residual activity [6] [%] | residual activity [7] [%] | residual activity [8] [%] | residual activity [9] [%] | residual activity [10] [%] |
| --- | --- | --- | --- | --- | --- | --- | --- | --- | --- | --- |
| O=C(CCCc1ccc(-c2ccccc2F)cc1)Nc1ccc(O)cc1 | 106 | 108 | 112 | 108 | 108 | 101 | 104 | 110 |  |  |
| NCCNc1ncc(C(N)=O)c(Nc2cccc(C(F)(F)F)c2)n1 | 45 | 8 | 106 | 60 |  |  | 58 | 11 | 75 | 28 |
| NC(=O)Nc1sc(-c2ccc(F)cc2)cc1C(N)=O | 91 | 54 | 103 | 77 | 105 | 89 |  |  | 78 | 31 |
| COc1ccc2c(c1)c(C1=C(c3c[nH]c4ccccc34)C(=O)NC1=O)cn2CCCN(C)C | -1 | 0 | 4 | -1 | 4 | 3 | 3 | 0 | 3 | -1 |
| c1ccc(-c2cnc(Nc3ccc(OCCN4CCCC4)cc3)s2)cc1 | 101 | 110 | 121 | 116 |  |  | 123 | 111 |  |  |
| CCCC(=O)Oc1ccc2[nH]c(C(=O)c3cc4ccccc4[nH]3)cc2c1 | 106 | 108 |  | 93 | 100 |  |  |  | 101 |  |
| CC(C)(C)n1nc(Cc2cccc3ccccc23)c2c(N)ncnc21 | 93 | 93 | 119 | 97 | 104 | 105 | 106 | 94 | 101 | 106 |
| COc1cc2nccc(Oc3ccc(NC(=S)NC(=O)c4ccccc4C)cc3)c2cc1OC | 99 | 99 |  |  | 98 | 101 |  |  | 98 | 101 |
| Cn1c2ccccc2c2c3c(c4c5ccccc5n(CCC#N)c4c21)CNC3=O | 1 | 3 | 6 | 6 |  |  | 9 | 16 |  |  |
| O=C1NC(=O)C(c2c[nH]c3ccccc23)=C1c1c[nH]c2ccccc12 | 26 | 4 | 66 | 23 | 75 | 27 | 36 | 6 | 31 | 5 |
| CC(C)(C)c1nc2c3ccc(F)cc3c3c(=O)[nH]ccc3c2[nH]1 | 65 | 62 |  |  |  |  | 40 | 46 | 54 | 63 |
| O=C1Cc2c([nH]c3ccc(Br)cc23)-c2ccccc2N1 | 90 | 70 |  |  |  | 88 |  | 93 | 99 | 93 |
| O=C(O)/C=C/c1cc(Br)c(Br)c(Br)c1Br | 105 | 102 | 124 |  | 97 | 101 | 96 |  | 100 | 96 |
| COc1cc2c(cc1OC)-c1n[nH]c(Nc3cccc(F)c3)c1C2 | 104 | 99 | 104 | 108 | 110 | 105 | 104 | 105 | 102 | 106 |
| COc1cc2ncnc(Nc3cccc(Cl)c3)c2cc1OC | 103 | 108 | 110 | 106 | 107 | 108 |  |  | 104 | 109 |
| Nc1ncnc2c1c(-c1ccc(Oc3ccccc3)cc1)cn2C1CCCC1 | 102 | 98 | 103 | 103 | 99 | 91 | 111 | 104 | 94 | 100 |
| Nc1nc(Nc2ccc(S(N)(=O)=O)cc2)nn1C(=O)c1c(F)cccc1F | 63 | 18 |  |  |  | 54 | 61 | 19 | 70 | 23 |
| COc1ccc(Cl)cc1NC(=O)Nc1cc(C)nc2ccccc12 | 98 | 98 |  |  |  |  |  |  |  |  |
| COc1ccc(CNC(=O)Nc2ncc([N+](=O)[O-])s2)cc1 | 102 | 101 |  |  |  |  |  |  |  |  |

| Compound | residual activity [1] [%] | residual activity [2] [%] | residual activity [3] [%] | residual activity [4] [%] | residual activity [5] [%] | residual activity [6] [%] | residual activity [7] [%] | residual activity [8] [%] | residual activity [9] [%] | residual activity [10] [%] |
| --- | --- | --- | --- | --- | --- | --- | --- | --- | --- | --- |
| O=C1NC(=O)C(c2cn(CCCn3ccnc3)c3ccccc23)=C1Nc1ccccc1 | 6 | 2 | 19 | 2 | 27 | 6 | 8 | 2 | 8 | 2 |
| O=C1NC(=O)c2c1c1c3ccccc3[nH]c1n1cncc21 | 97 | 84 |  |  |  |  | 71 | 56 | 79 | 70 |
| Cn1sc(=O)n(Cc2ccccc2)c1=O | 85 | 3 | 94 | 54 | 89 | 43 | 59 | 3 | 87 | 45 |
| O=c1cc(N2CCOCC2)oc2c1ccc1ccccc12 | 102 | 96 | 104 | 95 | 95 | 92 |  |  | 100 | 98 |
| O=C1Cc2c([nH]c3ccc([N+](=O)[O-])cc23)-c2ccccc2N1 | 100 | 105 |  |  |  |  |  |  |  |  |
| CC(C)[C@H](CO)Nc1nc(Nc2cc(N)cc(Cl)c2)c2ncn(C(C)C)c2n1 | 83 | 97 |  |  |  |  | 94 | 80 | 93 | 72 |
| NC(=O)c1ccc(-c2nc(-c3ccc4c(c3)OCCO4)c(-c3ccccn3)[nH]2)cc1 | 90 | 96 | 124 | 121 |  |  |  |  | 93 | 100 |
| CC(C)c1nn(-c2c(Cl)cccc2Cl)c2nc(Cc3ccc(OCCO)cc3)[nH]c(=O)c12 | 105 | 107 | 125 | 106 | 104 | 95 | 94 | 106 | 103 | 105 |
| Cc1cc(C)c(/C=C2\C(=O)Nc3ccccc32)[nH]1 | 100 | 104 |  |  |  |  |  |  |  |  |
| O=C1Nc2ccc(Cl)cc2/C1=C/c1cc(Cl)c(O)c(Cl)c1 |  |  |  |  |  | 90 |  |  | 100 | 100 |
| O=C1C(Cl)=C(N2C(=O)CCC2=O)C(=O)c2ccccc21 |  | 3 |  |  |  |  |  | 77 | 68 | 60 |
| Nc1nccc(-c2c(-c3ccc(F)cc3)ncn2C2CCNCC2)n1 |  |  | 115 | 69 |  |  |  | 63 |  |  |
| Nc1ncnc2c1cnn2-c1ccccc1 | 97 | 97 |  |  |  |  |  | 98 | 99 | 97 |
| Nc1ncnc2[nH]nc(Nc3ccc(F)cc3)c12 | 108 |  | 122 | 110 | 113 | 99 |  |  | 104 | 91 |
| CN(C)S(=O)(=O)c1ccc2c(c1)/C(=C/c1cc3c([nH]1)CCCC3)C(=O)N2 |  |  |  |  | 116 |  |  |  |  | 121 |
| CC(C)N(CCC(=O)c1ccc2ccccc2c1)Cc1ccccc1 |  |  |  |  |  |  |  | 85 |  |  |
| O=C(Nc1nc2ccccc2n1CCN1CCOCC1)c1cccc([N+](=O)[O-])c1 | 104 | 102 |  |  |  |  | 105 | 102 |  | 103 |
| O=S(=O)(NCCNC/C=C/c1ccc(Br)cc1)c1cccc2cnccc12 |  |  |  |  |  | 55 |  | 38 | 54 | 11 |
| COc1cc2nccc(Oc3ccc(NC(=O)Nc4cc(C)on4)c(Cl)c3)c2cc1OC |  | 101 | 107 | 97 | 109 | 104 |  |  | 100 | 106 |

| Compound | residual activity [1] [%] | residual activity [2] [%] | residual activity [3] [%] | residual activity [4] [%] | residual activity [5] [%] | residual activity [6] [%] | residual activity [7] [%] | residual activity [8] [%] | residual activity [9] [%] | residual activity [10] [%] |
| --- | --- | --- | --- | --- | --- | --- | --- | --- | --- | --- |
| Nc1n[nH]c2nc3ccccc3nc12 |  |  |  |  |  |  |  |  | 85 | 68 |
| Oc1cccc(-c2nc(N3CCOCC3)c3oc4ncccc4c3n2)c1 |  |  |  |  | 98 |  |  |  | 94 |  |
| CCCCc1c(-c2ccc(OC)cc2)[nH]c2nccnc12 |  |  | 101 | 90 | 104 | 102 |  | 106 |  | 106 |
| O=C(c1ccccc1)c1ccc(N2CCOCC2)cc1O |  |  | 120 | 113 |  |  |  |  |  |  |
| NC(=O)c1cccc(-c2cc(Nc3ccc(OC(F)(F)F)cc3)ncn2)c1 |  |  |  |  | 92 | 96 |  |  |  |  |
| Fc1ccc(-c2nc3n(c2-c2ccncc2)CCS3)cc1 |  |  |  | 82 |  |  |  |  |  | 85 |
| O=C1NC(=O)C(c2cn(CCCO)c3ncccc23)=C1c1cnccn1 |  |  |  |  |  |  | 92 | 91 | 97 | 91 |
| CCN(CC)CCNC(=O)c1c(C)[nH]c(/C=C2\C(=O)Nc3ccc(Cl)cc32)c1C |  |  | 125 | 117 |  |  |  | 51 |  | 68 |
| O=c1cc(N2CCNCC2)oc2c(-c3ccccc3)cccc12 |  | 102 |  |  | 97 | 95 |  |  | 101 | 102 |
| CCN1/C(=C/C(C)=O)Sc2ccc(OC)cc21 |  |  |  |  |  | 82 |  |  |  |  |
| N#C/C(=C\c1ccc(O)c(O)c1)C(=O)NCc1ccccc1 |  |  |  |  |  |  | 124 | 102 |  |  |
| CCCCc1c(-c2ccc(O)cc2)[nH]c2nccnc12 | 97 | 100 |  |  |  |  |  |  | 97 | 100 |
| CCOc1nc(NC(=O)Cc2cc(OC)ccc2OC)cc(N)c1C#N |  |  |  |  |  |  |  |  | 118 |  |
| O=S(=O)(c1cccc2cnccc12)N1CCCNCC1 |  |  | 75 | 46 |  | 67 |  | 63 | 85 | 32 |
| CCOC(=O)c1c(C)[nH]c(/C=C2\C(=O)Nc3ccccc32)c1C |  |  |  |  |  |  |  |  | 96 |  |
| CN([C@@H](Cc1ccc(OS(=O)(=O)c2cccc3cnccc23)cc1)C(=O)N1CCN(c2ccccc2)CC1)S(=O)(=O)c1cccc2cnccc12 |  |  |  |  |  |  | 99 | 99 |  |  |
| O=C(c1cc2cc(O)ccc2[nH]1)c1cc2cc(O)ccc2[nH]1 |  |  |  |  |  |  |  | 56 | 100 | 83 |
| N#C/C(=C1/Nc2ccccc2S1)c1ccnc(NCCc2cccnc2)n1 |  |  | 125 | 121 |  |  | 95 | 100 |  |  |
| N#Cc1c(NC(=O)c2cccc3ccccc23)sc2c1CCCC2 |  |  |  |  |  |  | 94 |  |  |  |

Source: ChEMBL document CHEMBL2218924, “A broad activity screen in support of a chemogenomic map for kinase signalling research and drug discovery” (Biochem J, 2013)
